Bioassay records: PubChem, Fisher Drug Discovery Resource Center
mcGAS lum: mouse cGAS inhibition by luminescence. Q8C6L5. recombinant cGAS, Kinase-Glo ATP depletion luminescence. 160,000 compounds, 0.15% hits. AID 1259399. inhibition, % at 12.5 µM;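 further: 0% = negative control wells and 100% = reference inhibitor with no enzyme activity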
NPYLR7 agonist: activates Aedes aegypti NPYLR7 receptor; HEK293T NPYLR7/Galpha15, GCaMP6s calcium fluorescence; 270,000 compounds, 0.15% hits; activation, % at 10 µM; in the data active means activation above about 40%;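 further: 0% = vehicle and 100% = reference agonist at the receptor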
hcGAS inh: human cGAS inhibition | Q8N884 | recombinant h-cGAS, ATP depletion, Kinase-Glo luminescence | 290,000 compounds, 0.081% hits | inhibition, % at 12.5 µM | AID 1259398;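 further: 0% = vehicle reaction and 100% = reaction without DNA for no activity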
Target sequence (Q8N884 whole entry, looked up): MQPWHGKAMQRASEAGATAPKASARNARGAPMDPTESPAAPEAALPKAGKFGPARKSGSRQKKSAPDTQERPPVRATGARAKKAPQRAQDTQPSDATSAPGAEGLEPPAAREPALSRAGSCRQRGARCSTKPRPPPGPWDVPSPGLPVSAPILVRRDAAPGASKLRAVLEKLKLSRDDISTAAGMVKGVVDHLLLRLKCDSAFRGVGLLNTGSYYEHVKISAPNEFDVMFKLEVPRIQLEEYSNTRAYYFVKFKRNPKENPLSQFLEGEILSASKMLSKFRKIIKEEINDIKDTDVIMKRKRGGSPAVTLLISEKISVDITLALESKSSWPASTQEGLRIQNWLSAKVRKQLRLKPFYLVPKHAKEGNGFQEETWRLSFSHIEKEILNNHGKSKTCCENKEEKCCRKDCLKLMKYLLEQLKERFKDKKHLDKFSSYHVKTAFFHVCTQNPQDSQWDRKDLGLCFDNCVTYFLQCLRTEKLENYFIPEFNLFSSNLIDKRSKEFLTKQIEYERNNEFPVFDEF
The depositor's hits bear a star; · = no result shown; + = active, no number; ! = not confirmed by another sample. The list is not random: actives were taken first. Their share in the collection is about 0.24%. Unless noted, no stated cut-off is given here; in the data, active means inhibition above about 40%; inactive means the rest.

SMILES	mcGAS lum	NPYLR7 agonist	hcGAS inh
CCN1C(=Cc2cc(C)[n+](C3CCCCC3)c(C)c2)Sc2ccccc21	·	266*	1
Cc1oc(-c2cccc(NC(=O)CC(C)C)c2)nc1CNC(=O)Cc1cc(F)cc(F)c1	-8	56*	-7
CC(C)c1nccn1C(C)c1nn2c(Cc3ccccc3)nnc2s1 (configuration not stated)	-16	·	-4
CC1c2cc(Cl)cc(Cl)c2CCN1C(=O)c1ccc(C(N)=O)nc1 (configuration not stated)	·	3	-4
CNN=Cc1cc(Br)cc(Br)c1O	13	25	11
CCOCCOc1nc(-c2ccccc2C)n(-c2ccc(NC(=O)CCCCl)cc2)n1	0	-1	2
COC(=O)c1sc(NC(=O)C(C)c2c(C)nn(C)c2C)cc1C (configuration not stated)	·	7	-10
CC1Cc2cc(-c3cc(COC(=O)CSc4ncccn4)no3)ccc2O1 (configuration not stated)	·	1	8
CCc1cccc2c(C(CC(=O)N3CCN(Cc4ccccc4)CC3)c3ccc(Cl)cc3)c[nH]c12 (configuration not stated)	9	·	-7
O=C(c1cc2n(n1)CCNC2)N1CCCC(OCc2ccccn2)C1 (configuration not stated)	·	3	-4
COc1ccc(CCNC(=O)c2c(C)noc2-c2ccccc2Cl)cn1	-8	10	-3
CC(=O)OC[C@H]1O[C@@H](Oc2cc(OC(C)=O)c3c(=O)cc(-c4ccc(OC(C)=O)cc4)oc3c2)[C@H](OC(C)=O)[C@@H](OC(C)=O)[C@@H]1OC(C)=O	·	-3	-4
CCN1CCc2c(sc(NC(=O)c3ccccc3)c2-c2nc3ccccc3s2)C1	6	91*	17
COc1cc(C=CC(=O)c2ccc(F)cc2)ccc1OC(F)F	·	-9	1
CC1(C)CC(=O)C2C(=Nc3[nH]c(=S)[nH]c(=O)c3C2c2ccc3c(c2)OCO3)C1 (configuration not stated)	-4	43*	-6
CCC(C)CN(CC(=O)N1CCc2sccc2C1COc1ccc(C)cc1C)C(=O)c1cccc(F)c1 (configuration not stated)	-5	-3	-6
O=C(NNC(=O)c1ccc(F)cc1)C1=CC=CN2CCS(=O)(=O)N=C12	·	0	-11
C=CCn1c(O)c(C=Nc2ccccc2)sc1=S	-6	-3	-3
Cc1cc(C=C2Sc3ccccc3N2C)cc(C)[n+]1N1CCN(C)CC1	·	47	9
NC(=O)c1cnc(Sc2ccc3[nH]c(=O)oc3c2)c(Cl)c1	-15	16	-8
N#CC(C(=O)/C=C/c1nccs1)C(=O)Nc1cccc(Cl)c1Cl (configuration not stated)	·	-1	46*
COC(=O)c1ccc(COC(CN2CCN(C(=O)c3ccc(Cl)cc3)CC2)c2ccc(Cl)cc2)cc1 (configuration not stated)	-5	·	-7
CNc1nc2cnc(-c3ccc(OC)c(OC)c3)cc2n1Cc1ccccc1	-7	32	-5
COc1cc(OC)cc(C(=O)N2CCN(C(C(=O)Nc3ccc(NC(C)=O)cc3)C3CCCC3)CC2)c1 (configuration not stated)	-5	60*	-6
Nc1ncnc2c1ncn2[C@@H]1O[C@H](CO)[C@H](O)C1O (some centres not stated)	-2	96*	-4
SMILES	mcGAS lum	NPYLR7 agonist	hcGAS inh
Cc1ccc(C2Nc3ccccc3N=C3CC(c4ccc(Cl)cc4)CC(=O)C32)cc1[N+](=O)[O-] (configuration not stated)	·	-8	-4
C[C@H]1O[C@H](O[C@@H]2[C@@H](O[C@H]3CC[C@@]4(C)C(CC[C@]5(C)C4CC=C4[C@@H]6CC(C)(C)CC[C@]6(C(=O)O)CC[C@]45C)[C@]3(C)CO)OC[C@@H](O)[C@H]2O)[C@@H](O)[C@H](O)[C@@H]1O (some centres not stated)	·	53*	1
COC(=O)c1sc(N)nc1C	-8	4	-4
CNC[C@@H](O)c1ccc(O)c(O)c1	·	55*	-3
O=C1OC(c2ccc(Cl)c([N+](=O)[O-])c2)=N/C1=C\c1cc2cc3c4c(c2oc1=O)CCCN4CCC3	-5	123*	-7
CCC(C)[n+]1c(C)cc(C=C2Sc3ccccc3N2CC)cc1C (configuration not stated)	·	78*	-4
COc1cc(C=C(C#N)S(=O)(=O)c2ccc(F)cc2)cc(OC)c1OC	·	11	-9
CCCCC(CC)CN=C(N)NC(N)=NCCCCCCN=C(N)NC(N)=NCC(CC)CCCC (configuration not stated)	-5	46*!	4
Cc1ccc(C)c(C2C(C#N)C(=N)SC(=N)C2C#N)c1 (configuration not stated)	·	120*	-3
CNC[C@H](O)c1ccc(O)c(O)c1	-3	83*	-2
COc1cccc2c1C(=O)c1c(O)c3c(c(O)c1C2=O)C[C@@](O)(C(=O)CO)C[C@@H]3O[C@H]1C[C@H](N)[C@@H](O)[C@H](C)O1	·	-3	48*
Cc1cc([N+](=O)[O-])ccc1N1C(=O)/C(=C\c2ccncc2)N(C)C1=S	13	20	-6
COc1cccc(-c2nc3ccc(Cl)cn3c2NCc2ccccc2)c1	-4	-5	-2
Nc1nc2nc(C(F)(F)F)[nH]c2c(=O)[nH]1	·	-4	33
CCCCCCCSc1nc(C)cc(=O)[nH]1	·	1	-11
COc1cc(OC)cc(C(=O)N(Cc2nc3cc(C)ccc3o2)Cc2cc(F)ccc2F)c1	-5	-3	-2
COc1ncccc1C(=O)N1CCN(CCNC(=O)c2cccs2)CC1	·	-3	-13
Nc1nc(Cl)nc2c1ncn2[C@@H]1O[C@H](CO)[C@H](O)C1O (some centres not stated)	-3	97*	-2
C[N+]1=C(CC=Nc2ccccc2)SCC1	·	-1	-3
COc1ccc(-c2n[nH]c(=S)n2-c2ccc(Cl)cc2)cc1	-6	1	-9
Cc1nc2ncccc2cc1C(=O)N1CCC2(CCNC(=O)CC2)CC1	·	55*	-2
O=C(c1ccccc1)c1ccc2c3c(cccc13)C(=O)N(c1ccccc1)C2=O	1	-15	4
COc1cc(C=C(C#N)S(=O)(=O)c2ccc(F)cc2)cc(Br)c1O	·	183*	-1
COc1ccc(C(=O)N(Cc2cccc(C)c2)[C@@H]2CCCCC2NC(=O)[C@H]2CCCN2C(=O)Cc2cccs2)cc1 (some centres not stated)	-7	16	-5
Cc1cccc2ncc(C(=O)N3CCC4(CCNC(=O)CC4)CC3)c(=O)n12	·	13	-2
Cc1ccc2c(n1)[nH]n1c(=O)cc(C)nc21	·	7	43*
CS(=O)(=O)/C(C#N)=C/c1cnc2ccc(Br)cn12	-7	1	88*
N#C/C(=C/c1ccc(N2CCCCC2)o1)c1cccc(F)c1	·	63*	-1
CC(C)c1nc(NC(=O)c2[nH]ncc2Br)n(C)n1	·	85*	49*
COc1cccc2c1OCCCN(C(=O)c1cc3n(n1)CCCN(C)C3)C2	-15	-1	-7
